# Assay results: PMC7862700, “An all-to-all approach to the identification of sequence-specific readers for epigenetic DNA modifications on cytosine”
# Legend:
# Test in all cases: DAPPL (digital affinity profiling via proximity ligation, sequencing); 10 mM Tris-HCl pH 7.5, 50 mM NaCl, 1 mM DTT, 4% glycerol, room temperature, 30 min; GST-TFs on glutathione beads, 16-mer random dsDNA library, 0.1% formaldehyde crosslink after washing; high values mean tight binding
# [1] = target: T1, FLI1 (Homo sapiens, UniProt Q01543 1-452); settings: protein: recombinant; tags: N-terminal GST; dsDNA, one strand shown
# T1 sequence: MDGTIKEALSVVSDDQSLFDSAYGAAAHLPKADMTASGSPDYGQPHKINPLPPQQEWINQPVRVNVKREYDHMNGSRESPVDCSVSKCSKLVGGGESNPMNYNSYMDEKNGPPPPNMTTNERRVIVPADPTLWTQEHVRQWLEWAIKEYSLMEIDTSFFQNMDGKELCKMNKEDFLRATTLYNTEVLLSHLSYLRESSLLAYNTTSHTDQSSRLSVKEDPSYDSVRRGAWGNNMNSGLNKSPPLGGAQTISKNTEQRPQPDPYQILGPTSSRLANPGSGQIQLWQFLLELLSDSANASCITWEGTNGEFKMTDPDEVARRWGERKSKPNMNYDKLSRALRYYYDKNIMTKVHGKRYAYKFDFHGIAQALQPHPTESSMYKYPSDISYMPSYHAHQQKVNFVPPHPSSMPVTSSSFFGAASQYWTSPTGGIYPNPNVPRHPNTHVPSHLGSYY
# Method in brief: (§1)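 GST fusions of human transcription factors were expressed in yeast and captured with glutathione beads. Once given DNA barcodes and pooled alongside a tag-only sample, they were incubated for 30 min at room temperature with 200 nmole of a random double-stranded 16-mer DNA library in Tris/NaCl/DTT/glycerol buffer, then washed, crosslinked (0.1% formaldehyde), proximity-ligated, PCR-amplified and sequenced on an Illumina NextSeq500. The binding signal of each hexamer is its read frequency for a factor divided by its frequency for the tag-only sample.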
# [2] = target: T2, ELK1 (Homo sapiens, UniProt P19419 1-428); settings: protein: recombinant; tags: N-terminal GST; dsDNA, one strand shown
# T2 sequence: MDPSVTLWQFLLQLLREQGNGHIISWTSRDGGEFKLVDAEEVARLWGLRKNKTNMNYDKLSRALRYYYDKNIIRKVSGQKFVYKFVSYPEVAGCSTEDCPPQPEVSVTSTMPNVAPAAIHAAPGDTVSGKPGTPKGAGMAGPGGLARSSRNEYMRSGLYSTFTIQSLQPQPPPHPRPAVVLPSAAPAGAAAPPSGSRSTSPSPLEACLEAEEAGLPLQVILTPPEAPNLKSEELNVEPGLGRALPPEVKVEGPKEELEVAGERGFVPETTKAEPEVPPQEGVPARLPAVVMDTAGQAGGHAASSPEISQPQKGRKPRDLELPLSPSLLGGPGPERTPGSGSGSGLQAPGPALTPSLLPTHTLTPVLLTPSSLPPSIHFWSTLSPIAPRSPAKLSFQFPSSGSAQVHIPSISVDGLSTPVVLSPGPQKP
# Method in brief: as §1
# [3] = target: T3, GABPA (Homo sapiens, UniProt Q06546 1-454); settings: protein: recombinant; tags: N-terminal GST; dsDNA, one strand shown
# T3 sequence: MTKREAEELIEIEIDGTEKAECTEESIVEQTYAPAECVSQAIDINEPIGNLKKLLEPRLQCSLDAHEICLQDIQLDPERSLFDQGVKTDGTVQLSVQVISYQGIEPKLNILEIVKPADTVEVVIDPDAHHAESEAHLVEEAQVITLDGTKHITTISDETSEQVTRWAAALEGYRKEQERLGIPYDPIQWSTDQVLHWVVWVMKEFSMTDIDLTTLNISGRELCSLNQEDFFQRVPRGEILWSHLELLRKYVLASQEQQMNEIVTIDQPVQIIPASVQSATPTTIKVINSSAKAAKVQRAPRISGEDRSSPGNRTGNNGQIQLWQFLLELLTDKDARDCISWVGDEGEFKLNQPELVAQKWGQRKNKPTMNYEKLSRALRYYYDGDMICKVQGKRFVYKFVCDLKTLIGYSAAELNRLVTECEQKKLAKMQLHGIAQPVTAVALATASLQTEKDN
# Method in brief: as §1
# [4] = target: T4, ERG (Homo sapiens, UniProt P11308 1-479); settings: protein: recombinant; tags: N-terminal GST; dsDNA, one strand shown
# T4 sequence: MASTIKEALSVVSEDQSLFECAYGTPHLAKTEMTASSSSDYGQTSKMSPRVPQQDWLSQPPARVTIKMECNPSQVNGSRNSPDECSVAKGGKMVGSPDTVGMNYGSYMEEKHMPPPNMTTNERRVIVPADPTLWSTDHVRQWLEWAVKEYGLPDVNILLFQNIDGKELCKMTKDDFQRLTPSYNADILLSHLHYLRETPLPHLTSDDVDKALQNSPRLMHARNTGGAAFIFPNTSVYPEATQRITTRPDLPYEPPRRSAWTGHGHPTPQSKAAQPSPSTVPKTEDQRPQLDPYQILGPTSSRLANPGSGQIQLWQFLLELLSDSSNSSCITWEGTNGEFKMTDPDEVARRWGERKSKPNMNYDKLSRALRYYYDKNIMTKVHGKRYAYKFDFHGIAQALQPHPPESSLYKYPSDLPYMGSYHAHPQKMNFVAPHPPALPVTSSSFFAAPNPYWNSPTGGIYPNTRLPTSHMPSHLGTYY
# Method in brief: as §1
# [5] = target: ELF1 (Homo sapiens, UniProt P32519 1-619); settings: protein: recombinant; tags: N-terminal GST; dsDNA, one strand shown
# ELF1, sequence (P32519 whole entry): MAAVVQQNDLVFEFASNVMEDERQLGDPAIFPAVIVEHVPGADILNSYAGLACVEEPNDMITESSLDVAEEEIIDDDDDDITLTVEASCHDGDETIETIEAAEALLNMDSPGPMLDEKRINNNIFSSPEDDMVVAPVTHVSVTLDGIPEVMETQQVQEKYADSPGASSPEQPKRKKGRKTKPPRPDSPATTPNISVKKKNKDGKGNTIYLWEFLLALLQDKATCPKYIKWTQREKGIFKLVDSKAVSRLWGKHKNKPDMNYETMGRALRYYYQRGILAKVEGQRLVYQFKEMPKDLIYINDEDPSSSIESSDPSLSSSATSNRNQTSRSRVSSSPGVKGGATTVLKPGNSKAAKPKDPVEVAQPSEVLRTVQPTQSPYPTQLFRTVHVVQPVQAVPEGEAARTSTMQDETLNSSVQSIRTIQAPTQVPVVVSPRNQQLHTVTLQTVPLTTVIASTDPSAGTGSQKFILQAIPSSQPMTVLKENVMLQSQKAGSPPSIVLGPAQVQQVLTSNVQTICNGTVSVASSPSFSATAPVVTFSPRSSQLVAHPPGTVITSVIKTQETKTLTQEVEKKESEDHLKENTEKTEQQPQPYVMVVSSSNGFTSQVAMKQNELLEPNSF
# Method in brief: as §1
# [6] = target: T5, EHF (Homo sapiens, UniProt Q9NZC4 1-300); settings: protein: recombinant; tags: N-terminal GST; dsDNA, one strand shown
# T5 sequence: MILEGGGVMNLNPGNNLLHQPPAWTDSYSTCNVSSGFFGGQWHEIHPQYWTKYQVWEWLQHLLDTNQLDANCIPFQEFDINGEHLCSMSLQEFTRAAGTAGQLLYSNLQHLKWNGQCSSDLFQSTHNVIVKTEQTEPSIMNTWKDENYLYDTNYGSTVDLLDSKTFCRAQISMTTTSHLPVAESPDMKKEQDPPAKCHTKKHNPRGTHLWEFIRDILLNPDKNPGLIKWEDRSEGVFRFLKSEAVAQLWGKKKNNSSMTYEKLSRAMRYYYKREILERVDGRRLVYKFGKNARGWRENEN
# Method in brief: as §1
# [7] = target: SPI1 (Homo sapiens, UniProt P17947 1-270); settings: protein: recombinant; tags: N-terminal GST; dsDNA, one strand shown
# Method in brief: as §1
# [8] = target: SPIB (Homo sapiens, UniProt Q01892 1-262); settings: protein: recombinant; tags: N-terminal GST; dsDNA, one strand shown
# SPIB, sequence (Q01892 whole entry): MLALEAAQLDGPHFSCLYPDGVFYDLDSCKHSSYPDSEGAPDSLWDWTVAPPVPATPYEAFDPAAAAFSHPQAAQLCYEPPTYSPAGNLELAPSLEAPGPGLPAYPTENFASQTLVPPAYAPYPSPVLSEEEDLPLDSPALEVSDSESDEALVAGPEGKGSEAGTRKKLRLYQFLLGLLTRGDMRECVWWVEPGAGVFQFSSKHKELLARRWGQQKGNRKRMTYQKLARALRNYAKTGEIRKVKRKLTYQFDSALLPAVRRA
# Method in brief: as §1
# [9] = target: T6, ELK3 (Homo sapiens, UniProt P41970 1-407); settings: protein: recombinant; tags: N-terminal GST; dsDNA, one strand shown
# T6 sequence: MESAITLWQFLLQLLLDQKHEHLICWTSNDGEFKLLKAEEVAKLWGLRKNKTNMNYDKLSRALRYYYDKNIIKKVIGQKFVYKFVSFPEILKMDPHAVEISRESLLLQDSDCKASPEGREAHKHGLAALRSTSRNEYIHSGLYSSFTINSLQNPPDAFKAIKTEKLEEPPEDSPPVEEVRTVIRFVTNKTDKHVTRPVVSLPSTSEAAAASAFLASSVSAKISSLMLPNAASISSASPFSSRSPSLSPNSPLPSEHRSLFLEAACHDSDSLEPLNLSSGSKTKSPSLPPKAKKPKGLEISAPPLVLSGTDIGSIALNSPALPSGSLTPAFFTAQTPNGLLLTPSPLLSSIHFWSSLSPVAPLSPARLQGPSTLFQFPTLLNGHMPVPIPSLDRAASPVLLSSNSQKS
# Method in brief: as §1
# [10] = target: T7, FEV (Homo sapiens, UniProt Q99581 1-238); settings: protein: recombinant; tags: N-terminal GST; dsDNA, one strand shown
# T7 sequence: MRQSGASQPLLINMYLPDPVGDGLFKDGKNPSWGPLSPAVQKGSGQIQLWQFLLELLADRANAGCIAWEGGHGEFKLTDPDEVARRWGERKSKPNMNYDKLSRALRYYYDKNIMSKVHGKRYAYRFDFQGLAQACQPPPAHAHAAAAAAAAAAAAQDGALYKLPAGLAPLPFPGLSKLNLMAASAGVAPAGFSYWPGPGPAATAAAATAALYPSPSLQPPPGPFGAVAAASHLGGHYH
# Method in brief: as §1
# [11] = target: ETV5 (Homo sapiens, UniProt P41161 1-510); settings: protein: recombinant; tags: N-terminal GST; dsDNA, one strand shown
# ETV5, sequence (P41161 whole entry): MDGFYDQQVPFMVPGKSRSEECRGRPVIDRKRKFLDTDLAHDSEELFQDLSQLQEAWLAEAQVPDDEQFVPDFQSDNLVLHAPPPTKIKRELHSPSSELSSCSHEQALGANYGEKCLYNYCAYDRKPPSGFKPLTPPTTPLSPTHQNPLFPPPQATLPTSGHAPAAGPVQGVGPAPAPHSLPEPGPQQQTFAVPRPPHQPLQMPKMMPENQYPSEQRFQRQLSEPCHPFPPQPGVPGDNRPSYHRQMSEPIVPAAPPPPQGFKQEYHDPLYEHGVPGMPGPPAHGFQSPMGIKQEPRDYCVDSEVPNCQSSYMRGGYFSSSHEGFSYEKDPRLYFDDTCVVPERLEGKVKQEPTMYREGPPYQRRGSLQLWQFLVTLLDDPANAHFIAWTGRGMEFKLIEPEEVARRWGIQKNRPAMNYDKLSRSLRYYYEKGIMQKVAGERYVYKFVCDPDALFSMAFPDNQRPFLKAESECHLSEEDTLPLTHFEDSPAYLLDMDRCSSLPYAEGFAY
# Method in brief: as §1
# [12] = target: HSF1 (Homo sapiens, UniProt Q00613 1-529); settings: protein: recombinant; tags: N-terminal GST; chain copies: 3; dsDNA, one strand shown
# HSF1, sequence (Q00613 whole entry): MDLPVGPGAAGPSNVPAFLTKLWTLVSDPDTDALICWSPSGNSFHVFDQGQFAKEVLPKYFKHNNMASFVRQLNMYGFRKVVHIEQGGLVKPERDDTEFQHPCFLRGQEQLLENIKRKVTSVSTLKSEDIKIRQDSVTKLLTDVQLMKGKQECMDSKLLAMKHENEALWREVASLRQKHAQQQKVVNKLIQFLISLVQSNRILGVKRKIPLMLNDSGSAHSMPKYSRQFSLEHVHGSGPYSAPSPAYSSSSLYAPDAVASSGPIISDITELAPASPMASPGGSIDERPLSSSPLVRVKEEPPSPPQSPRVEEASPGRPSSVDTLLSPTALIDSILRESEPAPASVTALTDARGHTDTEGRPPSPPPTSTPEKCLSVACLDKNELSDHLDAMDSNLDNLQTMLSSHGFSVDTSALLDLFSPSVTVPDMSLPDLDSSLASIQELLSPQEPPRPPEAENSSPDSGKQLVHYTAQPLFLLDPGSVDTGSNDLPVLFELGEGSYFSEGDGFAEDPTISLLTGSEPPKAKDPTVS
# Method in brief: as §1
# [13] = target: T8, SPIC (Homo sapiens, UniProt Q8N5J4 1-248); settings: protein: recombinant; tags: N-terminal GST; dsDNA, one strand shown
# T8 sequence: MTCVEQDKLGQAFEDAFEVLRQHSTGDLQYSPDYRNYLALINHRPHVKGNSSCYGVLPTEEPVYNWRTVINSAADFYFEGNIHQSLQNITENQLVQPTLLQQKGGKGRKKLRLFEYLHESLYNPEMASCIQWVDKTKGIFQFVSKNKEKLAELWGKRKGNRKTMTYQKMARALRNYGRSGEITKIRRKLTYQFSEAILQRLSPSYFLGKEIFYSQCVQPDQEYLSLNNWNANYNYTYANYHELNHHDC
# Method in brief: as §1
# [14] = target: ELF4 (Homo sapiens, UniProt Q99607 1-663); settings: protein: recombinant; tags: N-terminal GST; dsDNA, one strand shown
# ELF4, sequence (Q99607 whole entry): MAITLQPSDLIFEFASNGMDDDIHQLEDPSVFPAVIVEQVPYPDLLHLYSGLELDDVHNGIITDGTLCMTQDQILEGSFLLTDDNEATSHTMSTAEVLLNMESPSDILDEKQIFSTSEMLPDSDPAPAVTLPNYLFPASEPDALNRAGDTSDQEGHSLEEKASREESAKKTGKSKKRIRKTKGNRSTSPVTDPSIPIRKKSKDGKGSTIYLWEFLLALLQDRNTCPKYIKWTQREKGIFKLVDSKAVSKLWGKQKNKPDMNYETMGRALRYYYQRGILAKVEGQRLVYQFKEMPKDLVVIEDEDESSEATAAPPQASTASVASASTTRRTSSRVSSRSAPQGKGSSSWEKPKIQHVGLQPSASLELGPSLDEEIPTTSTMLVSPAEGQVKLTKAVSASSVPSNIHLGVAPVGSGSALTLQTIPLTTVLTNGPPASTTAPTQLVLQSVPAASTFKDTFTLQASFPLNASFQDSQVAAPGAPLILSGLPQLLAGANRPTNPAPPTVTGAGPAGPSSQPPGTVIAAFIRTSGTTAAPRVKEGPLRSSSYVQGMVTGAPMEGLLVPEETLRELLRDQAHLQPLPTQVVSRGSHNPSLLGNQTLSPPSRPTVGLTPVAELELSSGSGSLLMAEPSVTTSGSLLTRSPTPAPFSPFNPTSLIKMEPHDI
# Method in brief: as §1
# [15] = target: T9, ELK4 (Homo sapiens, UniProt P28324-2 1-405); settings: protein: recombinant; tags: N-terminal GST; dsDNA, one strand shown
# T9 sequence: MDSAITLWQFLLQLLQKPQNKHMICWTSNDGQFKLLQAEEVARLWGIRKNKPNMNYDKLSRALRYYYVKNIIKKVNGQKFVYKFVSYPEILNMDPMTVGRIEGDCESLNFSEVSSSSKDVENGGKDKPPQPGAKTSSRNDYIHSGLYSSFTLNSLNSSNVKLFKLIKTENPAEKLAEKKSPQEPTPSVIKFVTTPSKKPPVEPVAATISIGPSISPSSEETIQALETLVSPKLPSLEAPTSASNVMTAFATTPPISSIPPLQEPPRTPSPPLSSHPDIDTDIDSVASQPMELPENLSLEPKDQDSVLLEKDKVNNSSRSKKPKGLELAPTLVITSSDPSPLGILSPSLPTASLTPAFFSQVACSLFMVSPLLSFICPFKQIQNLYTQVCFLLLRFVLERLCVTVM
# Method in brief: as §1
# [16] = target: T10, ETV2 (Homo sapiens, UniProt O00321 1-342); settings: protein: recombinant; tags: N-terminal GST; dsDNA, one strand shown
# T10 sequence: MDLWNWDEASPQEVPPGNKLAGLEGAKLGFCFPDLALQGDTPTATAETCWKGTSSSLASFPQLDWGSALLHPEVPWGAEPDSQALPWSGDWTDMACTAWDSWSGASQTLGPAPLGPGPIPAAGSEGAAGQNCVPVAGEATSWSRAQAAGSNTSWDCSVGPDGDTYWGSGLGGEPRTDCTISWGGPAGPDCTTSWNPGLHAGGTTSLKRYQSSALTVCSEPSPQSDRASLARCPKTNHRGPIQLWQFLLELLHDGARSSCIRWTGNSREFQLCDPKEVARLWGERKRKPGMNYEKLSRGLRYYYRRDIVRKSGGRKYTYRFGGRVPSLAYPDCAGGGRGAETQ
# Method in brief: as §1
# [17] = target: T11, ELF3 (Homo sapiens, UniProt P78545 1-371); settings: protein: recombinant; tags: N-terminal GST; dsDNA, one strand shown
# T11 sequence: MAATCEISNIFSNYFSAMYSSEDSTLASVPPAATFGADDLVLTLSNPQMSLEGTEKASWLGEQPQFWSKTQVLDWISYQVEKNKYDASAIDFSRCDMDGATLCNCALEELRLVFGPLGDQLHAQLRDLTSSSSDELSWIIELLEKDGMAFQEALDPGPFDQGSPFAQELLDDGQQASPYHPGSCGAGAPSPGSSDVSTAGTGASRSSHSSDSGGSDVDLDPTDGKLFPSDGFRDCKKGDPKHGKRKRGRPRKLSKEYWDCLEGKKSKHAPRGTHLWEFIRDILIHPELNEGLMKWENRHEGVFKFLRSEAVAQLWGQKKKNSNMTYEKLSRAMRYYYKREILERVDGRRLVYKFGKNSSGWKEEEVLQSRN
# Method in brief: as §1
# [18] = target: CRX (Homo sapiens, UniProt O43186 1-299); settings: protein: recombinant; tags: N-terminal GST; dsDNA, one strand shown
# CRX, sequence (O43186 whole entry): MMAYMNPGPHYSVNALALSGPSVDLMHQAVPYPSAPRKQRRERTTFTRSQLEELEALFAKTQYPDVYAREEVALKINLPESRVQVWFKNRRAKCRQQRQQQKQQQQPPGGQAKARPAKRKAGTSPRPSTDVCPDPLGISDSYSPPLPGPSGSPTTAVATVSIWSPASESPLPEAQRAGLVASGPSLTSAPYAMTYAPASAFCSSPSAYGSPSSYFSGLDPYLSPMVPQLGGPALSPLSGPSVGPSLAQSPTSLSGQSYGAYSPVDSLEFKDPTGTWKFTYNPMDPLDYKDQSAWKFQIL
# Method in brief: as §1
# [19] = target: ETV1 (Homo sapiens, UniProt P50549 1-477); settings: protein: recombinant; tags: N-terminal GST; dsDNA, one strand shown
# ETV1, sequence (P50549 whole entry): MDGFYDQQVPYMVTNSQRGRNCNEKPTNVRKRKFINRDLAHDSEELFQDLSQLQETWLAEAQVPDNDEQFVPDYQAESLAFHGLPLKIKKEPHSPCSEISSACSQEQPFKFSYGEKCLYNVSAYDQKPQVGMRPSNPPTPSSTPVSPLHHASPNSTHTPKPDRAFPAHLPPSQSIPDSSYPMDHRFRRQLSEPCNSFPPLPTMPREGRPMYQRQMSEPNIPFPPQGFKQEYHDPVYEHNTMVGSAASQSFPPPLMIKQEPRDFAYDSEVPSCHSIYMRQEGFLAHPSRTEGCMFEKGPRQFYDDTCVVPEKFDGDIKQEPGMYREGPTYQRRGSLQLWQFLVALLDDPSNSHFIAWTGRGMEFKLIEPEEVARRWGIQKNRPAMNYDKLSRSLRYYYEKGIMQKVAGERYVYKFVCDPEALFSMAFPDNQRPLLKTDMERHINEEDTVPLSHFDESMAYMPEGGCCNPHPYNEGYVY
# Method in brief: as §1
sequence,measurement,setting,value
CCCCCA,binding signal,[1],"1.23 fold enrichment (6-mer frequency, TF over GST control)"
same,binding signal,[2],"1.18 fold enrichment (6-mer frequency, TF over GST control)"
same,binding signal,[3],"1.23 fold enrichment (6-mer frequency, TF over GST control)"
same,binding signal,[4],"1.17 fold enrichment (6-mer frequency, TF over GST control)"
same,binding signal,[5],"1.2 fold enrichment (6-mer frequency, TF over GST control)"
same,binding signal,[6],"1.27 fold enrichment (6-mer frequency, TF over GST control)"
same,binding signal,[7],"1.23 fold enrichment (6-mer frequency, TF over GST control)"
same,binding signal,[8],"1.27 fold enrichment (6-mer frequency, TF over GST control)"
same,binding signal,[9],"1.06 fold enrichment (6-mer frequency, TF over GST control)"
same,binding signal,[10],"1.21 fold enrichment (6-mer frequency, TF over GST control)"
same,binding signal,[11],"1.19 fold enrichment (6-mer frequency, TF over GST control)"
same,binding signal,[12],"1.06 fold enrichment (6-mer frequency, TF over GST control)"
same,binding signal,[13],"1.16 fold enrichment (6-mer frequency, TF over GST control)"
same,binding signal,[14],"1.2 fold enrichment (6-mer frequency, TF over GST control)"
same,binding signal,[15],"1.19 fold enrichment (6-mer frequency, TF over GST control)"
same,binding signal,[16],"1.4 fold enrichment (6-mer frequency, TF over GST control)"
same,binding signal,[17],"1.3 fold enrichment (6-mer frequency, TF over GST control)"
same,binding signal,[18],"1.02 fold enrichment (6-mer frequency, TF over GST control)"
same,binding signal,[19],"1.18 fold enrichment (6-mer frequency, TF over GST control)"
